The list is not random: actives were taken first. Their share in the collection is about 3.3%.
Bim-Mcl-1: human Bim-Mcl-1 interaction inhibition | Q07820 | Bead-based flow cytometry, Bim peptide-Mcl-1 binding | inhibition, % at 10 µM | hit rate 0.1% among 190,000; in the data active means inhibition above about 40%
Target sequence (Q07820 whole entry, looked up): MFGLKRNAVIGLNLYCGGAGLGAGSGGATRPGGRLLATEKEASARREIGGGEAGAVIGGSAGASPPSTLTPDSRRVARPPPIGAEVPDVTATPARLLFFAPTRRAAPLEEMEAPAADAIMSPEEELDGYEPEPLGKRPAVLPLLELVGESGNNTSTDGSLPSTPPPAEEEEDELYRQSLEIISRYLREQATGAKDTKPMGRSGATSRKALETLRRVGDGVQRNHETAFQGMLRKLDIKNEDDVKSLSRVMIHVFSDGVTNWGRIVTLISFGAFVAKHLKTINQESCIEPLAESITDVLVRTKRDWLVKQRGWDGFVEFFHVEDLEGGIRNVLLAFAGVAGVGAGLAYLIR
eIF4E 4G PPI: blocks eIF4E binding to eIF4G; P63073+Q04637; inhibition, % at 21.7 µM; TR-FRET eIF4E-eIF4GI(517-606) binding, 2 h; hit rate 0.37% among 220,000
14-3-3 Bad PPI: disrupts binding of bovine 14-3-3 zeta to phospho-Bad peptide. TR-FRET 14-3-3zeta/Dy647-pBad peptide displacement, 1 h. inhibition, % at 21.7 µM. hit rate 0.71% among 220,000. AID 781;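 active means inhibition above about 70%, limit read from the data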
Target sequence (P63103 whole entry, looked up): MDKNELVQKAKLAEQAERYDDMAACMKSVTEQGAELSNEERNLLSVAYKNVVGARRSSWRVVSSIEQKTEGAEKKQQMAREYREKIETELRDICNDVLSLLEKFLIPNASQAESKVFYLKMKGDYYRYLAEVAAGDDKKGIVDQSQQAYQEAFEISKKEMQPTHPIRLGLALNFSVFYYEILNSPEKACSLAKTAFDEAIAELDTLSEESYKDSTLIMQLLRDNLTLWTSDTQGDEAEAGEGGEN
Mcl1-Bid inh: Mcl-1/Bid interaction inhibition. Q07820. TR-FRET Mcl-1/Bid-Dy647 peptide binding, 1536-well. inhibition, % at 21.7 µM. hit rate 0.97% among 220,000. AID 1021;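 active means compounds that cut the binding signal by more than half at the single screening dose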;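 further: His-tagged Mcl-1 with europium anti-His antibody binding Bid BH3 peptide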
p47phox inh: p47phox (human) inhibition; inhibition, % at 24.7 µM; P14598; p47phox/p22phox peptide binding, fluorescence polarization, 2 h; AID 1274; hit rate 0.53% among 220,000
Mcl1-Noxa inh: Mcl-1/Noxa interaction inhibition; TR-FRET Mcl-1/Noxa peptide binding, 2 h; inhibition, % at 21.7 µM; AID 1022; Q07820; hit rate 1.5% among 220,000;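 active means compounds that cut the protein-peptide binding signal by more than 50% relative to plate controls in a single-dose test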;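 further: His-tagged Mcl-1 with rhodamine Noxa BH3 peptide and terbium anti-His antibody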
A number is an active result; – = inactive; · = no result given; [ ] = another dose, or the depositor's remark.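 How the source made its calls, unless noted: active means inhibition above about 30% (limit read from the data); inactive means the rest.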

SMILES	Bim-Mcl-1	eIF4E 4G PPI	14-3-3 Bad PPI	Mcl1-Bid inh	p47phox inh	Mcl1-Noxa inh
O=C1NC(=S)N/C1=C/c1ccc(-c2c(Br)cc([N+](=O)[O-])cc2Br)o1	–	–	95[fluorescence artefact?]	98	–	86
CS/C(=N\S(=O)(=O)c1cccs1)NC(=O)CSc1nc2ccccc2s1	–	–	73.2	–	–	52.8
O=S(=O)(NCc1ccccc1)c1cccc(S(=O)(=O)N2CCOCC2)c1	–	–	–	81.3	–	–
COc1ccc(OCc2nc(N)nc(Nc3ccccc3OC)n2)cc1	–	–	–	–	99	–
Cc1ccc(-n2[nH]c(C)c(/C=N/Nc3ccc([N+](=O)[O-])cc3[N+](=O)[O-])c2=O)cc1C	–	–	–	–	–	54
COc1ccc(-c2nc(-c3cccc([N+](=O)[O-])c3O)cc(=O)o2)cc1OC	–	–	–	–	–	–
CCN(CC)CCn1c2ccccc2c2nc3ccc([N+](=O)[O-])cc3cc21	·	–	–	–	–	–
COc1ccc(CCNC(=O)c2ccc(CNS(=O)(=O)c3ccc(C(C)(C)C)cc3)cc2)cc1OC	–	–	–	97.4	–	–
COc1ccc(CNC(=O)c2coc(=O)c3ccccc23)c(OC)c1	–	–	–	–	–	–
FC(F)(F)C1=CC(c2ccccc2)=NCCN1	–	–	–	–	–	88
O=C(NC1(N2CCOCC2)CC1)c1ccc(Cl)cc1	·	–	–	–	–	–
CCN(CC)S(=O)(=O)c1ccc(Cl)c(C(=O)Oc2cccnc2)c1	–	57.6	–	–	–	–
Cc1nc(NCc2ccccn2)c2ccccc2n1	–	–	70	–	–	–
Cc1ncc(CO)c(/C=N/NC(=O)c2ccc(Br)cc2)c1O	–	–	–	–	–	–
Cn1c(-c2ccc(F)cc2)cnc1NCc1cccc(F)c1	–	–	79	–	–	–
O=C(NCc1csc(-c2cccs2)n1)C1CCCCC1	·	–	–	–	–	–
CCOc1cc(/C=N/N=C2/NC(=O)C(CC(=O)O)S2)ccc1OCc1ccc(Cl)cc1Cl (centres undefined)	–	–	–	–	–	55
Cc1cccc(C)c1OCC(C)N (centres undefined)	·	85	–	–	–	–
O=C1c2cccnc2C(Nc2ccccc2)N1Cc1ccco1 (centres undefined)	–	–	–	60	–	60
CCN(CC)c1cc(C)c2cc(NC(=O)c3ccc(Br)o3)ccc2n1	–	–	–	–	–	60
O=C(NCCc1ccccc1)c1c(F)c(F)c(F)c(F)c1F	–	–	–	–	–	–
N#Cc1cc(-c2ccccc2)nc(Oc2ccccc2)n1	–	–	–	83	–	–
CN(C)C(=O)CN1CCN(Cc2cn(C)nc2-c2ccc3c(c2)OCCO3)CC1	–	–	–	–	–	–
COc1cc(/C=N/NC(=O)c2ccc(CSc3nncn3C)cc2)cc(OC)c1O	–	–	–	–	–	55.1
COc1ccc(-c2c(C(F)(F)F)oc3cc(OCC(=O)Nc4ccccc4C(F)(F)F)ccc3c2=O)cc1OC	–	–	–	–	31	–
SMILES	Bim-Mcl-1	eIF4E 4G PPI	14-3-3 Bad PPI	Mcl1-Bid inh	p47phox inh	Mcl1-Noxa inh
O=c1[nH]c(/C=C\c2cccs2)nc(O)c1[N+](=O)[O-]	–	–	–	–	–	–
COC(=O)c1c(C)oc(C)c1S(=O)(=O)NC(C)(C)C	·	–	–	–	–	–
CC1=NNC(=O)C1CC(=O)N/N=C(\C)c1ccco1 (centres undefined)	–	–	–	–	–	112
CCOc1ccc(-c2csc3ncn(-c4ccc(OC)cc4)c(=O)c23)cc1	–	–	–	84	–	–
O=C(N/N=C/c1ccc(N2CCOCC2)s1)c1ccccc1Br	–	–	–	–	–	–
COc1ccc(N2CCN(C(c3ccccc3OC)c3nnnn3C3CCCC3)CC2)cc1 (centres undefined)	–	–	–	–	–	–
COc1ccc(CC(=O)NCc2nnc(SCC(=O)Nc3nccs3)n2-c2ccccc2)cc1	–	–	–	–	–	–
CCN(CC)c1ccc(NC(=O)COC(=O)c2ccc3ccccc3n2)cc1	–	–	–	–	–	57
CC(C)N1CCc2c(sc(NC(=S)NC(=O)c3ccccc3)c2C#N)C1	–	–	–	–	–	–
C=C(C)C(=O)Nc1cccc(C2=NOC3(C2)C[C@H](C(N)=O)N(C(=O)CC#N)C3)c1 (some centres undefined)	·	–	–	–	–	–
CC(=O)Nc1cccc(NC(=S)Nc2ccc(F)c(Cl)c2)c1	–	92.5	–	–	–	–
c1ccc(-c2nn3c(Cn4nnc5ccccc54)nnc3s2)nc1	–	–	–	–	–	55
NC(=O)c1ccsc1NC(=O)Cc1ccc([N+](=O)[O-])cc1	–	–	–	–	–	–
O=C(/C=C/c1ccc(F)cc1)Nc1ccc(S(=O)(=O)Nc2ncccn2)cc1	·	–	–	–	120	–
Cc1ccccc1NC(=O)N1CCN(S(=O)(=O)c2ccccc2)CC1	–	–	–	–	–	–
CC(=O)N1CCN(C(=O)CSc2nc3c(cnn3-c3ccccc3)c(=O)[nH]2)CC1	–	–	–	–	–	–
COCCCN=Cc1c(-c2ccccc2)[nH]n(-c2nc3ccccc3s2)c1=O	·	–	–	–	–	–
O=C(COc1ccc(Cl)cc1Cl)N/N=C/c1ccc(OC2OC(CO)C(O)C(O)C2O)cc1 (centres undefined)	·	–	–	–	–	–
O=[N+]([O-])c1c(Nc2ccccn2)cc(Cl)c2nonc12	·	–	–	–	–	57
COc1cc(S(=O)(=O)NCCCN2CCOCC2)ccc1-n1cnnn1	–	–	70	–	–	–
COc1ccc(C(=O)Nc2ncc3c(n2)CC(c2ccco2)CC3=O)cc1 (centres undefined)	–	–	–	–	–	52.5
CCCCn1c(SCC(=O)N(C)C2CCS(=O)(=O)C2)nc2cc(S(N)(=O)=O)ccc21 (centres undefined)	·	–	–	–	–	–
CC(=O)c1cccc2c(O)c(C3=Nc4ccccc4C3=O)[nH]c12	–	–	–	–	–	62
CCN1CCN(C(c2ccccc2)c2nnnn2Cc2ccccc2)CC1 (centres undefined)	–	–	–	–	–	–
O=c1[nH]c(-c2ccccc2)nnc1-c1ccccc1	·	–	–	–	–	–
COC(=O)c1c(NC(C)=O)sc2c1CCCC2	–	–	–	–	–	–
Cc1cc2nnc(SCC(=O)N3C(C)CCCC3C)n2c(N)n1 (centres undefined)	–	–	–	–	53.6	–
CCCCNC(C(=O)Nc1ccc([N+](=O)[O-])cc1Br)c1ccccc1 (centres undefined)	–	–	71	–	–	–
O=[N+]([O-])c1ccc(O)c(C=Nc2ccc3nc(-c4ccccc4)[nH]c3c2)c1	–	–	–	63.3	–	62.4
